Data reported in the supplement of paper PMC6555819.

System: FXR:RXRa (NR concentration 270 nM, RXRa partner concentration 90 nM)
Assay: PBM binding z-score (relative to random genomic background probes); higher = stronger binding; sequences stand for … in GC…GCGATTGACAGCGTAGAATGAAGG
In short: (§1)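 The probes on custom Agilent 4×180K protein-binding microarrays were double-stranded, with 34-nt variable regions bearing direct-repeat seeds, single-nucleotide variants, half-site ablations and random human genomic background sequences. Incubation lasted 1 h with ligand-free nuclear receptor dimers in PBS pH 7.4, 2% milk, 0.02% Triton X-100, 1 mM DTT, 0.2 mg/mL BSA and 0.4 mg/ml salmon testes DNA. Antibodies against each partner (one per run) detected bound dimers, and fluorescence scans were regression-normalized. Binding z-scores take the random background probes as reference.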

| Sequence | PBM binding z-score |
| --- | --- |
| CAAACTAGGACAAGAGGTCAAAGTCCGCTTCCCG | 4.96 |
| GGAACAAGGGCAAAGTTGATAGCATCTGTCGACG | 0.623 |
| ACTTACGGGTCAAAGAGGTTATAGCACGCGTATA | 6.96 |
| CCGACTGGGGCATAAGGTTACCAGAAGCCAGCCC | 0.432 |
| ACTATTAGTTGAGACGAGAGCAACCGATAGGTTG | -0.0812 |
| TCGAGTAGGTTAGTCAGGGCATTCAGCCAACATA | 0.179 |
| TCGAGTAGGTGAGGGGCATTCAGAATGGCGTCGA | 0.283 |
| ATATGTAGGTTAAGGTTCATTCAGGTTGGTTCGC | 3.46 |
| AGAATGAGGTTATTCGTAGATCAGGGAAGAAAGT | 2.59 |
| GCGACTGGGGCACAGCAGGTTACCATAAGGTTGG | 0.178 |
| GGAACGCGGGCATTCGAGTTGATAGCATGGCGAT | -0.388 |
| CCTACTGGGCTACGAAAGGTCATTGATTCAGTGA | 3.53 |
| ACTTACCGGTCAACGAGGTTATAGCACGCGTATA | 2.61 |
| CTCGAAAGGTCGTGCTCAGGTGAGGATACCAAAC | 5.21 |
| GCTATGAGTTGAAAGGGCAACCGAATGATTCTCG | 1.13 |
| ATTTGTAGGTTAAGGGTCATTCAGGTTGGTTCGC | 5.48 |
| TATTGTAGATCAAGCAGGTTAAGAAAGCCTGAGT | -0.385 |
| CGTCATAGTTCAACTAAGGTAACGTAAAGCACGC | 3.55 |
| TGTCAAAGTTCAAAGGTAACCTAAGTATCCACAC | 7.3 |
| CGTCCATGGTCAGAGAGGTCAGTGAATGCCGAGT | 1.59 |

| Sequence | PBM binding z-score |
| --- | --- |
| ACTCGGAGGACAAAGGTCAGAGGTACGCCAGTGA | 4.04 |
| CTCGAAAGGTCGGTTTAGGTGAGTATACGGATAA | 2.13 |
| TAGCCTAGGTCATGGGGGCCAGTATAGTGTCGGC | 4.96 |
| ATCTCTAGGTAAAAGTTCAGGGAATCCCGAGGAT | 1.28 |
| CTCGAAAGGTCGTGCTCAGGTGTGTATACCAAAC | 5.43 |
| ACTTACGGGTCGACGAGGTTATAGCACGCGTATA | 1.82 |
| AGTCAAAGTTCTCTAGGTAACGTAAGATTCAGCT | 0.109 |
| AGAATGCGGTTATACGTAGATCAGGGAAGAAAGT | -0.295 |
| AGAATGAGGTTCAGATCAGGGAAACAGAATACAT | 0.604 |
| CCTACTGGGCCATCAGGTCACTGATATCAACGTT | 1.21 |
| CGTCCAAGGTCAGCAGGTTAGTGAAAGCGACGTG | 4.92 |
| CGTCCAAGGTGAATGCTAGGTCAGTGAAAGCATT | 0.506 |
| TGAATGAGGTTATAAGATCAGGGTACGTTGCAAA | 1.46 |
| TCTGCTAGCTCAACGATGGTCAGCTAATCTGCTA | -0.518 |
| TCTTGTAGATCAAGCGGGTTAAGAAAGCCTGAGT | 0.257 |
| ATATGTAGGTTATTGGGTCATTCAGTTTGCGCAT | 2.82 |
| ATCTCTAGGTAACCAGTTCAGTGAAAGAGAGGAC | 0.76 |
| TCTTGTAGACCAAGCAGGTTAAGAAAGCCTGAGT | 0.286 |
| CCTACTGGGCCATTCAGAGCTCATTGATCATATG | -0.592 |
| AGAATGAGGTTATTAAGATCAAGGAATTGCGGTC | 1.4 |

System: LXRa:RXRa (NR concentration 270 nM, RXRa partner concentration 90 nM)
Assay: as above
In short: as §1

| Sequence | PBM binding z-score |
| --- | --- |
| CAAACTAGGACAAGAGGTCAAAGTCCGCTTCCCG | 5.72 |
| GGAACAAGGGCAAAGTTGATAGCATCTGTCGACG | 0.618 |
| ACTTACGGGTCAAAGAGGTTATAGCACGCGTATA | 5.48 |
| CCGACTGGGGCATAAGGTTACCAGAAGCCAGCCC | 1.72 |
| ACTATTAGTTGAGACGAGAGCAACCGATAGGTTG | -0.233 |
| TCGAGTAGGTTAGTCAGGGCATTCAGCCAACATA | 0.175 |
| TCGAGTAGGTGAGGGGCATTCAGAATGGCGTCGA | -0.0871 |
| ATATGTAGGTTAAGGTTCATTCAGGTTGGTTCGC | 3.69 |
| AGAATGAGGTTATTCGTAGATCAGGGAAGAAAGT | 2.61 |
| GCGACTGGGGCACAGCAGGTTACCATAAGGTTGG | 0.265 |
| GGAACGCGGGCATTCGAGTTGATAGCATGGCGAT | -0.465 |
| CCTACTGGGCTACGAAAGGTCATTGATTCAGTGA | 6.04 |
| ACTTACCGGTCAACGAGGTTATAGCACGCGTATA | 3.17 |
| CTCGAAAGGTCGTGCTCAGGTGAGGATACCAAAC | 3.76 |
| GCTATGAGTTGAAAGGGCAACCGAATGATTCTCG | 1.19 |
| ATTTGTAGGTTAAGGGTCATTCAGGTTGGTTCGC | 5.5 |
| TATTGTAGATCAAGCAGGTTAAGAAAGCCTGAGT | 0.0261 |
| CGTCATAGTTCAACTAAGGTAACGTAAAGCACGC | 3.63 |
| TGTCAAAGTTCAAAGGTAACCTAAGTATCCACAC | 6.43 |
| CGTCCATGGTCAGAGAGGTCAGTGAATGCCGAGT | 1.68 |

| Sequence | PBM binding z-score |
| --- | --- |
| ACTCGGAGGACAAAGGTCAGAGGTACGCCAGTGA | 4.06 |
| CTCGAAAGGTCGGTTTAGGTGAGTATACGGATAA | 1.54 |
| TAGCCTAGGTCATGGGGGCCAGTATAGTGTCGGC | 4 |
| ATCTCTAGGTAAAAGTTCAGGGAATCCCGAGGAT | 1.71 |
| CTCGAAAGGTCGTGCTCAGGTGTGTATACCAAAC | 3.78 |
| ACTTACGGGTCGACGAGGTTATAGCACGCGTATA | 1.97 |
| AGTCAAAGTTCTCTAGGTAACGTAAGATTCAGCT | -0.065 |
| AGAATGCGGTTATACGTAGATCAGGGAAGAAAGT | 0.056 |
| AGAATGAGGTTCAGATCAGGGAAACAGAATACAT | 0.299 |
| CCTACTGGGCCATCAGGTCACTGATATCAACGTT | 0.856 |
| CGTCCAAGGTCAGCAGGTTAGTGAAAGCGACGTG | 3.23 |
| CGTCCAAGGTGAATGCTAGGTCAGTGAAAGCATT | 1.19 |
| TGAATGAGGTTATAAGATCAGGGTACGTTGCAAA | 1.39 |
| TCTGCTAGCTCAACGATGGTCAGCTAATCTGCTA | -0.557 |
| TCTTGTAGATCAAGCGGGTTAAGAAAGCCTGAGT | 0.0631 |
| ATATGTAGGTTATTGGGTCATTCAGTTTGCGCAT | 3.05 |
| ATCTCTAGGTAACCAGTTCAGTGAAAGAGAGGAC | 0.635 |
| TCTTGTAGACCAAGCAGGTTAAGAAAGCCTGAGT | 0.184 |
| CCTACTGGGCCATTCAGAGCTCATTGATCATATG | -0.786 |
| AGAATGAGGTTATTAAGATCAAGGAATTGCGGTC | 1.67 |
